The list is not random: actives were taken first. Their share in the collection is about 2.1%.
LMP1 NFkB inh: reduces LMP1-driven NF-kappaB luciferase signal; LMP1-induced NF-kappaB luciferase reporter cells, luminescence; inhibition, % at 12.5 µM; actives 0.69% (n = 350,000); in the data active means inhibition above about 41%; inconclusive means no clear call, values can overlap the other calls;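 further: 0% = neutral control wells and 100% = reference inhibitor control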
Shn3 inh set2: inhibitors of Schnurri-3 3'UTR reporter in osteoblasts; AID 588674; actives 0.52% (n = 360,000); Clone20 osteoblast Shn3 3'UTR firefly luciferase, 24 h; inhibition, % at 12.5 µM;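 active means mean inhibition of at least 75% with every replicate also reaching 75%; inconclusive means mean inhibition at least 75% but some replicate below; inactive means mean inhibition below 75%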;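 further: 0% = median of neutral control wells and 100% = pilot-screen positive control compound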
PAX8 inh HTS: inhibitors of PAX8 transcriptional activity in RMG-I cells; RMG-I TPO-luciferase reporter, SteadyGlo, 24 h; inhibition, % at 12.6 µM; actives 1.2% (n = 360,000); AID 652154;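 active means mean replicate inhibition at least 60% with every replicate also reaching 60%; inconclusive means only one of the two criteria is met; inactive means mean below 60% and not all replicates reaching 60%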;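 further: luciferase light reporting Pax8 driven TPO promoter activity; plate controls were median of neutral control wells for no effect and mitoxantrone controls for full effect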
TRPM1 prom inh: MITF TRPM1 promoter inhibition in SK-MEL-5 cells. SK-MEL-5 TRPM1 promoter luciferase, 24 h. inhibition, % at 12.5 µM. actives 0.83% (n = 330,000);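 active means mean inhibition across replicates of 60% or more, whatever share of single replicates reaches that level; inconclusive means some that reach 60%, reason not given; inactive means mean inhibition across replicates below 60%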
aSyn UTR inh: 5' untranslated region of α-synuclein, MLPCN primary screen; alpha-synuclein 5'UTR reporter, inhibitor activity; inhibition, % (tested at 7.5 µM); actives 0.82% (n = 300,000); AID 1813; in the data active means inhibition above about 60%; inconclusive means no clear call, values can overlap the other calls;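 further: H4 neuroglioblastoma cells stably carrying SNCA 5'UTR luciferase fusion; 0% = DMSO wells and 100% = positive control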
* hit, by the source's call; u = inconclusive; x = not tested or not shown; ! = a repeat was not active.

SMILES	LMP1 NFkB inh	Shn3 inh set2	PAX8 inh HTS	TRPM1 prom inh	aSyn UTR inh
Cc1ccc(C(=O)N2CCCC(CCC(=O)N3CCN(c4ccccn4)CC3)C2)cn1 (configuration not stated)	2.6	7.1	20.6	5.6	0.6
O=C(N[C@@H](Cc1ccccc1)Cn1cc(CN2C(=O)COC[C@H]2c2ccccc2)nn1)c1ccccc1	x	x	-9.1	x	x
O=C(C[C@@H]1C=C[C@H](NC(=O)c2ccc(F)cc2)[C@@H](CO)O1)NCc1ccncn1	x	x	-9.4	x	x
O=C(N[C@@H](Cc1ccccc1)C(=O)CCl)OCc1ccccc1	56.4*	16.8	49.7	95.8*	x
CCOC(=O)C1=C(C)Nc2ccccc2N=C1N	-0.1	3.0	-7.2	2.6	1.3
O=C(Nc1ccc([N+](=O)[O-])cc1)Nc1ccon1	3.0	13.3	21.2	35.6	74.0*
C[C@@H]1CN([C@@H](C)CO)C(=O)c2cc(NC(=O)Nc3ccc(C(F)(F)F)cc3)ccc2O[C@@H](C)CCCCO[C@@H]1CN(C)Cc1ccncc1	x	x	83.5*	x	x
CC1Cc2ccccc2N1C(=O)COC(=O)CSc1ccc(F)cc1 (configuration not stated)	3.9	-6.8	0.8	1.1	-1.3
COc1ccc(NC(=O)c2cc(C)nc3ccccc23)cc1S(=O)(=O)Nc1ccccc1Cl	2.3	17.4	31.7	3.0	25.2
CC(=O)Nc1ccc(NC2=CC(=O)c3ccccc3C2=O)cc1	-9.7	-73.1	-34.5	42.5	-46.0
CSCC[C@@H](C(=O)O)N1Cc2ccccc2C1=O	2.1	-13.0	8.7	-4.3	1.3
CC(=O)c1ccccc1OCCCN1CCCCC1	-6.0	-4.1	x	-17.1	-5.4
CN(CC(=O)Nc1ccccc1Cl)C(=O)c1cccc(S(=O)(=O)N2CCN(c3ccc(F)cc3)CC2)c1	19.5	88.0*	17.9	27.1	-1.4
Nc1nc2nccc(-c3ccc(Cl)cc3)n2n1	-13.5	-30.1	x	-8.0	x
C[C@@H]1CN([C@H](C)CO)C(=O)c2cc(C#CC3(O)CCCC3)cnc2O[C@@H]1CN(C)S(=O)(=O)c1ccc(F)cc1	x	x	-17.3	x	x
COCCn1c(SCC(=O)N2CCc3ccccc32)nc2c(c1=O)SC(C)C2 (configuration not stated)	88.5*	0.8	0.8	6.3	26.8
N#Cc1c2ccc([N+](=O)[O-])cc2[n+]([O-])n1-c1ccccc1	49.9*	31.5	67.9*	89.9*	x
CCN(CC)S(=O)(=O)c1ccc2oc(C(=O)Nc3ccc(OC)cc3OC)c(C)c2c1	29.9	53.1	x	18.3	48.5
Cc1ccc(-c2ccc(=O)n(CCC(=O)N3CCN(c4ccccc4)CC3)n2)cc1	-3.1	3.0	62.7*	20.6	17.6
C[C@@H]1CN([C@H](C)CO)S(=O)(=O)c2ccc(C#Cc3ccccc3F)cc2O[C@H]1CN(C)C(=O)c1ccc2c(c1)OCO2	8.8	38.3	63.1*!	x	x
Cc1nn(-c2ccccc2Cl)c(Cl)c1/C=N/Nc1nc2ccccc2s1	56.0*	83.0	2.1	98.2*	68.6*
Cc1c(C(=O)Nc2ccc(S(=O)(=O)N(C)C3CCN(C)CC3)cc2)oc2c(Cl)cccc12	-0.1	59.2	13.3	79.3*	-52.1
COc1ccc(CN(C(=O)CSc2nnc(-c3ccc(F)cc3)o2)c2ccc(F)cc2)cc1	1.5	88.2*	x	6.2	10.4
C[C@@H]1CN([C@@H](C)CO)C(=O)c2cc(NC(=O)Nc3ccc(C(F)(F)F)cc3)ccc2O[C@@H](C)CCCCO[C@H]1CN(C)Cc1ccncc1	x	x	86.3*	x	x
Cn1ncc(Br)c1C(=O)Nc1cccc(C(F)(F)F)c1	-12.0	6.4	16.4	6.6	-14.9
SMILES	LMP1 NFkB inh	Shn3 inh set2	PAX8 inh HTS	TRPM1 prom inh	aSyn UTR inh
COCCn1c(N)c(N(Cc2ccccc2)C(=O)c2cc3ccccc3o2)c(=O)[nH]c1=O	6.4	1.9	-4.2	15.7	19.2
CCc1ccc(NC(=O)C(C)OC(=O)c2ccc(-n3cnnn3)cc2)cc1 (configuration not stated)	2.0	-1.0	-8.0	-8.4	-2.4
CCCCN(CC)S(=O)(=O)c1ccc(C(=O)N(CCCN(C)C)c2nc3cc(C)cc(C)c3s2)cc1	0.0	10.7	27.1	79.3*	16.5
COC(=O)[C@]12CCCCC=C1N(CCC1=CCCCC1)C(=O)[C@H](CC(=O)N1CCN(C(=O)c3ccco3)CC1)C2	x	x	79.0*	x	x
COc1cc(OC)c(C(=O)OCC(=O)Nc2ccccc2Cl)cc1OC	3.7	0.7	1.0	8.0	2.4
CCN(CC)C(=S)SSC(=S)N(CC)CC	-10.0	-2.5	4.9	31.3	96.8*
COc1ccc(N2CCN(Cc3nc(Cc4cccc(F)c4)no3)C(C)C2)cc1 (configuration not stated)	8.2	28.0	8.6	20.2	-2.9
O=C(c1cccc(S(=O)(=O)N2CCN(c3ccc(F)cc3)CC2)c1)N1CCCC(C(F)(F)F)C1 (configuration not stated)	24.9	91.9*	30.6	21.4	0.2
O=C(COc1ccc2ccc(=O)oc2c1)N1CCN(c2ccccc2)CC1	2.5	-0.2	-4.8	-2.0	19.3
NC(=O)CC(c1ccccc1)c1ccco1 (configuration not stated)	-4.9	-22.5	-14.7	-3.3	4.5
CCC(=C(c1ccc(OC)cc1)c1ccc(OC)cc1)c1cn(CC(O)CN2CCN(C)CC2)c2ccccc12 (configuration not stated)	-1.9	17.9	-3.0	85.8*	x
Cc1ccc2nc(C)cc(Nc3ccc([N+](=O)[O-])cc3)c2c1	-97.9	48.3	95.6*	84.4*	10.0
Cc1ccc(C)c(C(=O)O/N=C(\N)c2ccc(Br)cc2)c1	-67.2	-66.8	-63.5	-23.8	-40.2
Cc1cc(C)c2nc(C)cc(N/N=C/c3ccc(O)cc3)c2c1	-20.0	71.4	94.1*	86.0*	112.1*
CC(C)NC1(C(N)=O)CCNCC1	5.6	86.9*	7.4	-1.9	x
CC1CCN(Cc2c(C(=O)N/N=C/c3ccc(C(C)(C)C)cc3)nnn2-c2nonc2N)CC1	-5.2	56.9	-12.0	22.9	64.0*
COc1cc(/C=C/c2cc[n+](C)cc2)ccc1OCC(=O)Nc1ccc(Cl)c(Cl)c1	1.8	-15.6	109.5*	7.3	-43.4
Cc1ccc(S(=O)(=O)Nc2ccc3c(c2)C(=O)N([C@@H](C)CO)C[C@@H](C)[C@H](CN(C)S(=O)(=O)c2ccc(Cl)cc2)OCCCC[C@@H](C)O3)cc1	x	x	84.3*	x	x
CCOc1cc(C(=O)OC(C)C(=O)Nc2ncc(Cl)cc2Cl)ccc1OCC(=O)N1CCOCC1 (configuration not stated)	60.8*	0.3	14.0	2.4	-20.4
Cc1cccc(-n2ncc3c(N4CCOCC4)ncnc32)c1	65.6*	23.4	47.0	56.4	77.3*
Nc1cccc(CN2CCCC2)c1	13.1	-2.8	-1.1	17.4	-9.9
OC(COc1ccc(OCC(O)CN2CCN(Cc3ccccc3)CC2)cc1)CN1CCN(Cc2ccccc2)CC1 (configuration not stated)	x	x	3.2	x	-19.8
O=C(NOC(=O)c1ccccc1)c1ccccc1	0.9	x	-10.6	6.9	-5.9
CC(=O)Nc1ccc(S(=O)(=O)Nc2ccc(Cl)cn2)cc1	2.5	-2.1	-5.3	4.7	13.0
CCOC(=O)NC1CCc2cc(OC)c(OC)c(OC)c2-c2ccc(OC)c(=O)cc21 (configuration not stated)	-3.3	-26.1	73.4*	31.4	x
CNc1cc(-n2nc(C)cc2-c2ccccc2)ncn1	-25.2	2.0	11.3	13.7	27.4

Compound activity deposited in PubChem BioAssay by Broad Institute.
